Results taken from PubChem BioAssay AID651803 (National Center for Advancing Translational Sciences (NCATS), 2012).
Out of some 1,200 compounds screened, fewer than 10 were called active. Calls follow the shape of the dose curve; as a rule, active = well fitted curve in the direction sought with a large enough effect; inconclusive = small, poorly fitted or top-dose-only effect, or another doubt; inactive = no such curve, though single readings can be large or run the other way. Not all results are given here. Residues, ends and D or L forms follow the SMILES beside them.

These compounds were tested against Transcriptional regulator ERG (Homo sapiens) (UniProt P11308) (assay: qHTS for Small Molecule Inhibitors of the ERG Ets/DNA interaction: TR assay against cherry picks). Settings: ERG Ets domain-DNA fluorescence polarization, Texas red probe; series mostly up to 154 µM.
Text: The Ets family of proteins is a family of ~30 conserved transcription factors defined by the presence of an ~85 amino acid domain referred to as the Ets domain, which mediates sequence-specific DNA binding to a core DNA element GGAA/T.The Ets family member ERG has been linked to several neoplasms. […] More extensive studies of the effects of over-expression of ERG in prostate cells have recently been carried out and have shown that over-expression of ERG results in increased invasion. […] We will carry out a high throughout screen to identify inhibitors of the interaction between ERG and DNA using a fluorescence polarization (FP) assay with a His-tagged ERG Ets domain and fluorescently-labeled DNA probes to develop small molecule inhibitors of this interaction as probes to test this hypothesis and lay the groundwork for the development of targeted therapies against ERG. This is the confirmation against the cherry picks in theprimary screening assay. NIH Molecular Libraries Probe Production Network [MLPCN] NIH Chemical Genomics Center [NCGC] Grant: NS066464 PI Name: John Bushweller, University of Virgina
1.5 ul of protein solution (1 uM ERG domain in 300mM KCl, 50mM Tris-HCl, 1mM EDTA, 1mM DTT, pH 7.5); 20 nl Control plate and compound library plate; 1.5 ul mixture of 5 nM Fluorescein-DNA and 100nM Texas-615-DNA solution in same buffer as above solution; measure fluorescence polarization sequentially for fluorescein (Excitation = 480 nm, Emission = 535s, 535p nm) and Texas red (Excitation = 555 nm, Emission = 632s, 632p nm).

Chain of Transcriptional regulator ERG (Homo sapiens) (P11308 whole entry, looked up, the tested form may be a part): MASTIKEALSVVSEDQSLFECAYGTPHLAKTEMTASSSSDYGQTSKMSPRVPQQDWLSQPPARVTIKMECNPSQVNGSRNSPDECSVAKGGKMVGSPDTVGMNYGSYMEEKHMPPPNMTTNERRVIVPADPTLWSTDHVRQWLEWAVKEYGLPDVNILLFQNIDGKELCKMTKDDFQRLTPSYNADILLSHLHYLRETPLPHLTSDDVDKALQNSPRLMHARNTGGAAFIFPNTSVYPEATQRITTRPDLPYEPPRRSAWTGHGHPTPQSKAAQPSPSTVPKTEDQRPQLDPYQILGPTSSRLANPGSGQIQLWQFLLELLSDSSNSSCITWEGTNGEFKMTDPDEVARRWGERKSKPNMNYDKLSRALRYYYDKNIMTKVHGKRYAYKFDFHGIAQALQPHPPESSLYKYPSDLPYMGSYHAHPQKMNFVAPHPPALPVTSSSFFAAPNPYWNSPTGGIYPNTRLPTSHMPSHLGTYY

outcome, inactive:
Cc1ccccc1OCc1nnc(SCC(=O)Nc2ccc(N3CCOCC3)c(Cl)c2)n1C
O=C(O)c1cc(O)c2c(c1)[C@H]([C@H]1c3cc(C(=O)O)cc(O)c3C(=O)c3c(O[C@@H]4O[C@H](CO)[C@@H](O)[C@H](O)[C@H]4O)cccc31)c1cccc(OC3O[C@H](CO)[C@@H](O)[C@H](O)[C@H]3O)c1C2=O (stereo partly drawn)
COc1ccccc1CN(C)C(=O)C(NC(=O)Cc1cccc2ccccc12)C(C)C (stereo not drawn)
O=C(CN1C=NS(=O)(=O)c2ccccc21)Nc1ccc(Br)cc1
Cc1ccc(S(=O)(=O)NCC(=O)N(CC(=O)NCC2CCCO2)c2cccc(F)c2)cc1 (stereo not drawn)
Clc1ccc(SCc2nc3ccccc3[nH]2)cc1
CCc1n[nH]c(=S)n1/N=C/c1ccc(N(C)c2ccccc2)cc1
CNC(=O)c1cccc(-n2c(C)nc3cccnc32)c1C
Cc1ccc(/C=C2\SC(N3CCCCC3)=NC2=O)cc1
CCc1cccc(NC(=O)C2CCCN(S(=O)(=O)c3ccc4[nH]c(=O)ccc4c3)C2)c1 (stereo not drawn)
COc1ccc(-c2ccc(SCC(=O)NCc3ccc4c(c3)OCO4)nn2)cc1OC
C=CCn1c(=O)[nH]c2cc(C(=O)N3CC=C(c4ccccc4)CC3)ccc2c1=O
COc1ccccc1CNC(=O)CCNC(=O)C1CCN(S(=O)(=O)c2ccccc2)CC1
Oc1ccc(Nc2ccc3ccccc3c2)cc1
Cc1ccc(OCC(=O)OCC(=O)c2ccccc2)cc1C
CC(C)N1CCC(N2CCN(Cc3cccc4nonc34)CC2CCO)CC1 (stereo not drawn)
O=C(O)CNC(=O)/C(=C\c1ccc2c(c1)OCO2)NC(=O)c1ccc(Br)cc1
O=C(COc1coc(CN2CCCc3ccccc32)cc1=O)Nc1cccc([N+](=O)[O-])c1
COc1cccc(CC2(CO)CCN(S(=O)(=O)N(C)C)CC2)c1
CCOc1cc(C2c3c(oc4ccccc4c3=O)C(=O)N2Cc2ccc(OC)cc2)ccc1O (stereo not drawn)
Cc1cccc(-c2oc3ccccc3c2-c2ccc3c(c2)OCO3)c1
Cc1ncc([N+](=O)[O-])n1CC(=O)N/N=C/c1ccc(F)cc1
Cc1ccc(C(=O)Nc2ccc(C(=O)N/N=C/c3c[nH]c4ccccc34)cc2)cc1
Cc1ccc(/C=C2\Sc3ccccc3C2=O)s1
COc1ccc([C@@H](NC(=O)OC(C)(C)C)C(=O)OC(C)(C)C)cc1
O=c1ccc(-c2ccc(S(=O)(=O)Nc3cccc(Br)c3)o2)n[nH]1
Nn1c(Cc2ccccc2)nc2sc3c(c2c1=O)CCC3
CCCN(CCC)Cc1c(C(=O)N/N=C/c2cccs2)nnn1-c1nonc1N
Cn1c(CNC(=O)CNC(=O)c2ccc(C(C)(C)C)cc2)cc(=O)n(C)c1=O
C/C(=N\Nc1ccc(C#N)cc1[N+](=O)[O-])c1ccc(C)o1
CC(=O)Nc1ccc(NC(=O)C(C)OC(=O)C2CCN(S(=O)(=O)c3ccc4c(c3)OCCO4)CC2)cc1 (stereo not drawn)
CCS(=O)(=O)N1CCC(C(=O)OCC(=O)c2ccc(Br)cc2)CC1
Cn1c(SCC(=O)N2CCN(C(=O)c3ccco3)CC2)nnc1-c1ccc(NS(C)(=O)=O)cc1
CCOC(=O)N1CCC(NC(=O)Cc2ccccc2)CC1
CC(=O)NC(Cc1ccccc1)C(=O)NC(Cc1ccccc1)C(=O)O (stereo not drawn) (Ac-Phe-Phe-OH; configuration not given here)
COc1ccccc1C(=O)Nn1c(-c2cccs2)nc2ccccc2c1=O
Cc1c(OC(C(=O)O)c2ccccc2)ccc2c(-c3ccccc3)cc(=O)oc12 (stereo not drawn)
COc1cc(C(=O)Cc2nc3ccccc3n2C)cc(OC)c1OC
CC(=O)Nc1ccc(NC(=O)Nc2ccc(C)cc2C)cc1
CCOc1ccc(N/C(SCc2cccc([N+](=O)[O-])c2)=C(/C#N)C(N)=O)cc1
CC(C)(C)SC(=O)CC1NS(=O)(=O)OC2CCCCC12 (stereo not drawn)
Cc1cccn2c(=O)cc(COc3ccc(NC(=O)C(C)C)cc3)nc12
CCc1nnc2c(N3CCN(c4cccc(C(F)(F)F)c4)CC3)nc3ccccc3n12
COC(=O)c1ccc2c(=O)n(CCN3CCOCC3)c(SCC(=O)Nc3ccc(OC)cc3OC)nc2c1
COc1ccc(S(=O)(=O)N2CCc3ccccc32)cc1C(=O)N(CC(C)C)C1CCS(=O)(=O)C1 (stereo not drawn)
FC(F)(F)COc1cc(-c2nnc(SCc3ccccc3)n2Cc2ccco2)cc(OCC(F)(F)F)n1
N/C(=N\c1nc2ccccc2o1)NC(=O)c1cccc(Br)c1
Cc1ccccc1OCC(=O)Nc1ccc2[nH]ncc2c1
CCN1CCN(CCCN(Cc2cccs2)C(=S)Nc2ccccc2C)CC1
Nc1ccc2nc3c(=O)n(CCc4ccccc4)c(=O)[nH]c3nc2c1
CCOC(=O)C1=C(C)N(C[C@@H]2CC[C@@H](Cc3ccc(-c4ccccc4)cc3)O2)C(=O)NC1c1ccc([N+](=O)[O-])cc1 (stereo partly drawn)
COc1cc(/C=C/C(=O)OCC(=O)NC(=O)NC2CCCCC2C)ccc1OC(F)F (stereo not drawn)
O=S(=O)(NCCC1=CCCCC1)c1ccc(OC(F)(F)F)cc1
CCN1C(=O)CSc2ccc(C(=O)NC3CCCCC3)cc21
COc1ccc(C2(C(=O)Nc3ccc(OC)cc3OC)CCCC2)cc1
CC1COc2ccccc2N1S(=O)(=O)c1ccc(Cl)cc1 (stereo not drawn)
CCOC(=O)C1CCN(C(=O)c2cccc(S(=O)(=O)N3CCCc4ccccc43)c2)CC1
O=C(Nc1cc2c(cc1Cl)-c1ccc([N+](=O)[O-])cc1C2=NO)C(F)(F)F
CC(C)C(C(=O)O)N1CCS(=O)(=O)CC1 (stereo not drawn)
CCN(CC)c1ccc2cc(-c3nc(-c4cc(OC)c(OC)c(OC)c4)no3)c(=O)oc2c1
CCOC(=O)c1ccc(NC(=O)c2cn(-c3ccccc3)nc2-c2ccc(OC)c(OC)c2)cc1
CC(OC(=O)C1CCN(S(=O)(=O)c2ccccc2C(F)(F)F)CC1)C(=O)N(C)Cc1ccccc1 (stereo not drawn)
CCOc1ccc(NC(=O)Cc2c(C(=O)O)n(C)c3ccccc23)cc1
CN(CC(=O)NC(=O)NC1CCCCC1)CC(=O)Nc1ccc(Cl)cc1
NC(=O)Nc1ccc(C(=O)OCC(=O)NC2CCCc3ccccc32)cc1 (stereo not drawn)
Cc1ccccc1S(=O)(=O)N(CC(O)CN1C(=O)NC(C)(C)C1=O)c1ccccc1 (stereo not drawn)
Cn1cc2c(=O)n(/N=C/c3ccccc3)cnc2n1
O=C(O)CN1C(=O)C(=O)N(Cc2ccc(C(F)(F)F)cc2)C1=O
Cn1cccc1C(=O)OCC(=O)Nc1ccc2[nH]c(=O)[nH]c2c1
CCC(C)NCCOc1ccc(C)cc1[N+](=O)[O-] (stereo not drawn)
CC(C)n1c(SCc2ccccc2F)nc2c1c(=O)n(C)c(=O)n2C
CCc1ccc2c(c1)c(=O)c(C(=O)c1ccc(C)cc1)cn2CC(=O)Nc1ccccc1C
COc1ccc(C(=O)N2CCc3ccc(NC(=O)c4ccccn4)cc3C2)cc1F
CCN(CC(=O)Nc1ccc(N2CCOCC2)cc1)CC(=O)NC(C)(C)C
Cc1ccc(C)c(N(CC(=O)NCc2ccco2)C(=O)CNS(=O)(=O)c2ccc(F)cc2)c1
O=C(OCC(=O)N1CCN(c2ccccc2)CC1)c1cccc([N+](=O)[O-])c1
O=C(Nc1ccc(NS(=O)(=O)c2ccc([N+](=O)[O-])cc2)cc1)c1ccco1
Oc1ccccc1CN1CCCC(N2CCN(c3cccc(C(F)(F)F)c3)CC2)C1 (stereo not drawn)
O=C(NNC(=O)c1sccc1-n1cccc1)Nc1ccccc1
CCOC(=O)c1c(NC(=O)C(C)Sc2cn(CCNC(=O)c3ccc(OC)c(OC)c3)c3ccccc23)sc2c1CCC2 (stereo not drawn)
CC(=O)NCc1ccc(S(=O)(=O)N2CCN(c3ccccn3)CC2)cc1
CN(C(=O)COC(=O)c1cc(S(=O)(=O)N2CCOCC2)ccc1F)C1CCS(=O)(=O)C1 (stereo not drawn)
Cn1c(SCc2nnc(-c3ccccc3)o2)nc2ccccc21
COc1cccc(OC)c1C(=O)Nn1c(-c2cccs2)nc2ccccc2c1=O
Cc1cc(C)c2nc(NC(=O)[C@@H](NC(=O)c3cccc(S(=O)(=O)N4CCOCC4)c3)C(C)C)sc2c1
S=C(NCCc1ccccc1)Nc1ccc(Cl)cc1Cl
CN(C)Cc1cc2ccccc2c2c1COC2
O=C(NCC1CCN(S(=O)(=O)c2ccccc2)CC1)Nc1ccc(F)cc1
O=C1/C(=C/c2cccs2)Sc2ccccc21
Cc1ccc(N(CC(=O)NC2CCCC2)C(=O)CNC(=O)c2cccs2)c(C)c1
COc1ccc(N(C(=O)c2snc(C(N)=O)c2N)C(C(=O)NCC2CCCO2)c2ccc3ncccc3c2)cc1OC (stereo not drawn)
Cc1ccc(-c2[nH]c(-c3ccc(C(=O)O)cc3)nc2-c2ccccc2)cc1
Cc1ccccc1OCc1nc(-c2ccc(NC(=O)c3ccc4c(c3)OCO4)cc2)no1
CCOCCCNCC(=O)Nc1ccc(S(=O)(=O)NC(C)CC)cc1 (stereo not drawn)
CC1CCN(C(=O)COC(=O)c2ccc(=O)n(Cc3ccccc3)n2)CC1
C=CCN1C(=O)c2ccc(C(=O)Nc3ccccn3)cc2C1=O
Cc1cccc(NC(=O)c2cc3ccccc3nc2C)c1
CC(=O)Nc1ccc(S(=O)(=O)N[C@@H](C)C(=O)N2CCN(C/C=C/c3ccccc3)CC2)cc1
